Here are results for 8 molecules from PubChem BioAssay (NCI).

This is part of a sample that, as a whole, favours compounds with a hit. Of some 83,000 tested, about 20% had one in any assay.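 For each line, cells grew in 96-well plates with the test compound present at a single concentration for 48 hours.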 A number with no mark means an inactive call. The source made the active and inactive calls. How the source made its calls: active means growth percent below 10; inactive means the rest.

Test systems include SK-MEL-2 melanoma; EKVX NSCLC; SN12C renal; UO-31 renal; TK-10 renal; ACHN renal; CAKI-1 renal; A498 renal; CCRF-CEM leukemia; MOLT-4 leukemia; SR leukemia; RPMI-8226 leukemia; OVCAR-8 ovarian; OVCAR-5 ovarian; OVCAR-4 ovarian; SK-OV-3 ovarian; IGROV1 ovarian; OVCAR-3 ovarian; HS 578T breast; NCI/ADR-RES ovarian.
Assay in all cases: NCI-60 one-dose screen, 48 h (100 = growth as untreated, 0 = no growth, -100 = all killed)
Conditions in all cases: 10 µM unless noted

On to `Cc1[nH]c(=O)[nH]c(=O)c1Br`, for which the growth in the experiment with SK-MEL-2 melanoma was 148%; in the experiment with EKVX NSCLC, 106%; in the experiment on SN12C renal it was 98%; in the experiment with UO-31 renal, 105%; in the experiment on TK-10 renal it was 114%; in the experiment with ACHN renal it was 104%. Besides, the growth with CAKI-1 renal is 92.9%; in the experiment on A498 renal it was 103%; with CCRF-CEM leukemia, 107%; with MOLT-4 leukemia it was 94%; in the experiment on SR leukemia, 77.6%; in the experiment on RPMI-8226 leukemia, 111%. The growth was 95.2% in the experiment on OVCAR-8 ovarian; 114% in the experiment with OVCAR-5 ovarian; 117% in the experiment with OVCAR-4 ovarian; 115% with SK-OV-3 ovarian; 147% in the experiment on IGROV1 ovarian; 124% in the experiment with OVCAR-3 ovarian. Moreover, the growth was 104% in the experiment with HS 578T breast and 97.8% in the experiment with NCI/ADR-RES ovarian.
Regarding `COc1ccc(\C=N/N=C(N)/C(N)=N\N=C/c2ccc(OC)cc2)cc1`, the growth in the experiment on SK-MEL-2 melanoma was 95.5%; in the experiment on EKVX NSCLC, 95.6%; with SN12C renal it was 111%; in the experiment with UO-31 renal, 89.1%; in the experiment on TK-10 renal, 101%; in the experiment with ACHN renal it was 100%. The growth in the experiment on CAKI-1 renal is 89.8%; in the experiment on A498 renal, 96.3%; with CCRF-CEM leukemia, -48.3% (active); in the experiment with MOLT-4 leukemia it was 109%; in the experiment on SR leukemia, 46.9%; with RPMI-8226 leukemia it was 79.2%. The growth was 117% with OVCAR-8 ovarian; 107% with OVCAR-5 ovarian; 117% with OVCAR-4 ovarian; 96.1% in the experiment on SK-OV-3 ovarian; 122% with IGROV1 ovarian; 108% in the experiment on OVCAR-3 ovarian. Further, the growth in the experiment on HS 578T breast was 87.3%; with NCI/ADR-RES ovarian it was 107%.
Turning to `CCn1c(SCC(=O)N/N=C(\C)c2ccc(Cl)cc2)nc2c1c(=O)n(C)c(=O)n2C`, the growth in the experiment on SK-MEL-2 melanoma is 116%; in the experiment with EKVX NSCLC it was 97.9%; in the experiment with SN12C renal, 100%; in the experiment with UO-31 renal, 80.8%; in the experiment with TK-10 renal, 125%; in the experiment on ACHN renal it was 99.5%. Also, the growth in the experiment on CAKI-1 renal is 85.3%; in the experiment on A498 renal, 91.3%; with CCRF-CEM leukemia, 99.6%; in the experiment on MOLT-4 leukemia, 92.2%; in the experiment with SR leukemia, 93.4%; in the experiment on RPMI-8226 leukemia, 103%. Also, the growth is 99.9% with OVCAR-8 ovarian; 99% in the experiment with OVCAR-5 ovarian; 99.8% with OVCAR-4 ovarian; 109% with SK-OV-3 ovarian; 96.5% in the experiment with IGROV1 ovarian; 115% in the experiment on OVCAR-3 ovarian. Further, the figures for the growth in the experiment on HS 578T breast and in the experiment on NCI/ADR-RES ovarian were 94.4% and 102%, respectively.
For `Nc1nc2ccccc2c2c(=O)c3cccc(Cl)c3sc12`, the growth with SK-MEL-2 melanoma was 108%; in the experiment on EKVX NSCLC, 83.8%; in the experiment on SN12C renal it was 82.4%; in the experiment with UO-31 renal it was 75.4%; with TK-10 renal it was 83.6%; in the experiment with ACHN renal it was 86.8%. The growth with CAKI-1 renal was 79%; with A498 renal, 122%; in the experiment with CCRF-CEM leukemia it was 96.3%; in the experiment on MOLT-4 leukemia it was 104%; with SR leukemia, 89%; in the experiment on RPMI-8226 leukemia, 96.1%. Further, the growth is 94% with OVCAR-8 ovarian; 75% in the experiment with OVCAR-5 ovarian; 81.1% with OVCAR-4 ovarian; 86.5% in the experiment on SK-OV-3 ovarian; 73.8% in the experiment with IGROV1 ovarian; 115% with OVCAR-3 ovarian. Moreover, the figures for the growth in the experiment on HS 578T breast and in the experiment with NCI/ADR-RES ovarian were 101% and 93.1%, respectively.
In the case of `O=C1c2ccc3c4c5ccc(c24)C(=O)N1CCCOCCCCOCCCNCc1ccc(cc1)CNCCCOCCCCOCCCN(C3=O)C5=O`, the growth in the experiment with SK-MEL-2 melanoma is -35.8% (active); with EKVX NSCLC, -63.1% (active); in the experiment on SN12C renal it was -82.9% (active); with UO-31 renal, 64.7%; with TK-10 renal, 21.6%; in the experiment with ACHN renal, -65.7% (active). Further, the growth is -1.05% (active) in the experiment with CAKI-1 renal; 93.7% with A498 renal; -0.763% (active) in the experiment with CCRF-CEM leukemia; -12.3% (active) in the experiment on MOLT-4 leukemia; -10.9% (active) in the experiment with SR leukemia; 3.9% (active) with RPMI-8226 leukemia. Besides, the growth is -29.6% (active) in the experiment with OVCAR-8 ovarian; -63.3% (active) in the experiment with OVCAR-5 ovarian; -97.8% (active) in the experiment on OVCAR-4 ovarian; 12.9% in the experiment on SK-OV-3 ovarian; -78.4% (active) in the experiment with IGROV1 ovarian; -27.2% (active) with OVCAR-3 ovarian. Also, the growth with HS 578T breast was 85.6%; in the experiment with NCI/ADR-RES ovarian, 90%.
Take `O=C(CN1CCCCC1)Nc1nc(-c2cc3ccccc3oc2=O)cs1`: the growth in the experiment on SK-MEL-2 melanoma is 112%; in the experiment on EKVX NSCLC, 96.1%; in the experiment with SN12C renal, 96.1%; in the experiment with UO-31 renal, 82.9%; in the experiment with TK-10 renal, 138%; in the experiment on ACHN renal, 100%. In addition, the growth in the experiment with CAKI-1 renal is 95.9%; in the experiment on A498 renal, 97.3%; with CCRF-CEM leukemia it was 102%; in the experiment with MOLT-4 leukemia, 98.9%; in the experiment with SR leukemia, 89.5%; with RPMI-8226 leukemia, 106%. The growth is 98.3% in the experiment with OVCAR-8 ovarian; 104% with OVCAR-5 ovarian; 95.3% with OVCAR-4 ovarian; 119% in the experiment on SK-OV-3 ovarian; 92.9% in the experiment on IGROV1 ovarian; 111% in the experiment on OVCAR-3 ovarian. Also, the growth in the experiment on HS 578T breast was 93.3%; with NCI/ADR-RES ovarian it was 101%.
Regarding `Cc1ccc(-c2nc(N3CCCNCC3)c3oc(-c4ccc(C)cc4)nc3n2)cc1`, the growth in the experiment with SK-MEL-2 melanoma was 105%; in the experiment on EKVX NSCLC, 116%; in the experiment with SN12C renal it was 59.1%; in the experiment with UO-31 renal it was 62.6%; in the experiment with TK-10 renal, -1.53% (active); in the experiment with ACHN renal, -77.1% (active). For the same molecule, the growth is 108% with CAKI-1 renal; 101% with A498 renal; -72.1% (active) in the experiment with CCRF-CEM leukemia; -66% (active) with MOLT-4 leukemia; -44.5% (active) with SR leukemia; -51% (active) in the experiment with RPMI-8226 leukemia. The growth is -58.6% (active) in the experiment on OVCAR-8 ovarian; 78.5% in the experiment with OVCAR-5 ovarian; 2.2% (active) in the experiment on OVCAR-4 ovarian; 98.1% with SK-OV-3 ovarian; 12.2% in the experiment on IGROV1 ovarian; -67.7% (active) in the experiment with OVCAR-3 ovarian. Besides, the growth is 110% with HS 578T breast and 16.3% in the experiment on NCI/ADR-RES ovarian.
Regarding `C#COc1cccc(Nc2c(C#N)cnc3ncc(NC(=O)CCl)cc23)c1`, the growth was 12.4% [6.25 µM] in the experiment on SK-MEL-2 melanoma; 52% [6.25 µM] in the experiment with EKVX NSCLC; 17.3% [6.25 µM] with SN12C renal; 41.1% [6.25 µM] with UO-31 renal; 26.8% [6.25 µM] with TK-10 renal; 32.4% [6.25 µM] with ACHN renal. The growth was 36.1% [6.25 µM] in the experiment on CAKI-1 renal; 56.7% [6.25 µM] in the experiment with A498 renal; -25.3% [6.25 µM] (active) with CCRF-CEM leukemia; -2.02% [6.25 µM] (active) in the experiment on MOLT-4 leukemia; 10.2% [6.25 µM] in the experiment with SR leukemia; -18.2% [6.25 µM] (active) with RPMI-8226 leukemia. For the same molecule, the growth with OVCAR-8 ovarian was 32.2% [6.25 µM]; in the experiment on OVCAR-5 ovarian it was 42.9% [6.25 µM]; with OVCAR-4 ovarian it was 54.5% [6.25 µM]; in the experiment on SK-OV-3 ovarian, 60.4% [6.25 µM]; in the experiment on IGROV1 ovarian, 14.1% [6.25 µM]; with OVCAR-3 ovarian it was 7.58% [6.25 µM] (active). Also, the growth in the experiment on HS 578T breast is 66.8% [6.25 µM]; with NCI/ADR-RES ovarian, 76.5% [6.25 µM].
